# Sfp PPTase inh – Sfp phosphopantetheinyl transferase inhibition | Q9F4F7 | Potency, µM, inactives show largest response in the series, negative = inhibition, usual class: inhibitors | Biochemical Sfp PPTase activity, qHTS | 3.5% of 310,000 active | AID 1490;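 further: the enzyme is Sfp with the accession as filed and its product quenches rhodamine fluorescence; 0% = enzyme reaction without inhibitor and -100% = no enzyme wells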
#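 Sfp 15 nM + cpd, 15 min RT; start w/ rhodamine-CoA 5 uM, BHQ-2-YbbR 12.5 uM (final); 50 mM Hepes pH 7.6, 10 mM MgCl2, 0.01% NP-40, 0.01% BSA; read 525/598 nm at 0 and 30 min.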
# KAT2A inh – GCN5L2 (KAT2A) acetyltransferase inhibition; Q92830; GCN5L2 HAT assay, ThioGlo1 CoA-SH fluorescence; Potency, µM (top dose mostly 58.9 µM), inactives show at the top dose activity change, negative = inhibition, usual class: inhibitors; 0.21% of 390,000 active; AID 504327; further: on the % scale 0 is the no-effect control and ±100 the full control effect
#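 GCN5L2 (20 nM) in 50mM HEPES pH 7.5, 0.1mM EDTA, 0.01% Tween-20 preincubated 15 min with compounds at room temperature. Reaction started with H3(1-25) 75uM, acetyl-CoA 70uM, ThioGlo1 50uM; CoA-thiol fluorescence (Ex340/Em540) read at 0 and 20 min.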
# Epigenetic reg – derepresses silenced GFP reporter in murine cells | murine LDR cells, GFP reporter derepression, 30 h | Potency, µM (titrated, usually from 53.9 µM), for the others: at the top dose GFP activation, usual class: activators | 0.2% of 280,000 active; further: % of control where 0% means no effect; nearly all actives have a fitted effect of over 60% in size
#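 Reporter derepression read as number of fluorescent GFP-positive objects, 20-120 um in size, counted by laser-scanning cytometer. Mouse LDR line with an epigenetically silenced CMV-GFP locus; compound incubation 30 h, 37 C.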
# IMPase Li inh – IMPase inhibition in cells with lithium potentiation; 0.35% of 210,000 active; AID 1457; CHO-M1 cells, IP1 TR-FRET (IP-One), carbachol + lithium; Potency, µM (highest dose often 59.4 µM), inactives show top-dose activity, negative = IMPase inhibition, actives largely listed as inhibitors;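 further: IP1 builds up when IMPase is blocked and the TR-FRET signal falls; plate controls were basal vehicle for no effect and high inhibitor control for full effect; nearly all actives have a fitted effect of over 50% in size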
#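 CHO cells stably expressing M1 receptor (2000/well, cultured 16–30 h) treated 30 min at 37C with compound plus low lithium. Cytosolic IP1 by TR-FRET (665/620 ratio and 620 channel) after 10 min lysis; AC50 by Hill fit.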
# NPSR antag – antagonists of human neuropeptide S receptor cAMP signaling | Potency, µM (doses to about 38.3 µM), inactives show at the top dose activity change, negative = inhibition, hits mostly inhibitors | Q6W5P4 | 1% of 220,000 active | CHO-NPSR cells, cAMP TR-FRET, antagonist mode; further: on the % scale 0 is the no-effect control and ±100 the full control effect; nearly all actives have a fitted effect of over 50% in size
# Target sequence (Q6W5P4 whole entry, looked up): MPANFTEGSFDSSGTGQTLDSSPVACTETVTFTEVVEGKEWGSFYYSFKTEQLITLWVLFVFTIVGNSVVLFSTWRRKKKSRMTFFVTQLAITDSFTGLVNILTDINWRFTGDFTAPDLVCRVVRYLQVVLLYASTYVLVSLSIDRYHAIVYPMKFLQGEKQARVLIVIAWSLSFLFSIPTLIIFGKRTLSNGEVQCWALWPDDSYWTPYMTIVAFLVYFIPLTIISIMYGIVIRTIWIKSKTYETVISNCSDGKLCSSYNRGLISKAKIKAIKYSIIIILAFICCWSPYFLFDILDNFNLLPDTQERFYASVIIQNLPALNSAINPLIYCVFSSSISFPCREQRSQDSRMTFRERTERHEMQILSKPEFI
# KDM4E inh – blocks human JMJD2E demethylase activity | JMJD2E catalytic domain, FDH-coupled NADH fluorescence (FDH is formaldehyde dehydrogenase) | Potency, µM (doses to about 57.1 µM), for the others: top-dose activity change, negative = inhibition, most hits filed as inhibitors | 1.6% of 230,000 active | AID 2147; active means well fitted inhibition curve with a large enough effect, not every such curve was filed as active; inconclusive means small, poorly fitted or top-dose-only effect, or another doubt; inactive means no such curve, though single readings can be large or run the other way;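 further: 0% = wells with enzyme and -100% = buffer wells without enzyme; nearly all actives have a fitted effect of over 50% in size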
# Target sequence (B2RXH2 1-337 limits assumed): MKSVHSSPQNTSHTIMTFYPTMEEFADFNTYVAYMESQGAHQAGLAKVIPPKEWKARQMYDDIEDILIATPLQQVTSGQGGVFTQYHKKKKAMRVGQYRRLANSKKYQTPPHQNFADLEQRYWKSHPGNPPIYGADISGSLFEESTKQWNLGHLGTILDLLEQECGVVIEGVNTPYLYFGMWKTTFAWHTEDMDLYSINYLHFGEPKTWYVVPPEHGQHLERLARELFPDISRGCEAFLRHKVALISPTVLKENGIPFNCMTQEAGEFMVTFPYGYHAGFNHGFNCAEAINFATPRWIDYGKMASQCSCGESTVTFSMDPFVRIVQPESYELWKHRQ
# * marks the source's active call; other numbers are inactive results; ? = inconclusive; . = no result shown; ! = not active in a repeat; [ ] = another dose, or the depositor's remark. Most compounds without a hit are left out; they make up all but 3.6% or so of the library. Unless noted, the call rests on the fitted dose curve; in most records, active means well fitted curve in the direction sought with a large enough effect; inconclusive means small, poorly fitted or top-dose-only effect, or another doubt; inactive means no such curve, though single readings can be large; an effect the other way counts as inactive or inconclusive. Potency means the concentration at half of the fitted maximal effect.
SMILES,Sfp PPTase inh,KAT2A inh,Epigenetic reg,IMPase Li inh,NPSR antag,KDM4E inh
Cc1cccc2cc(C(c3nnnn3CC3CCCO3)N3CCc4ccccc4C3)c(=O)[nH]c12 (stereo unspecified),20µM*,-1%,1%,1%[38.3 µM],-7%[46.1 µM],?
COc1cc(NC(=O)CN2CCCN(Cc3cccc(F)c3)S2(=O)=O)cc(OC)c1,.,1%,0%,.,.,.
Cc1cc2c(cc1Cl)N(C(=O)Nc1ccc(Oc3cccnc3C)nc1)CC2,.,-12%,.,.,.,.
Nc1ccc2nc(-c3ccc(-c4nc5ccc(N)cc5[nH]4)cc3)[nH]c2c1,-6%,-16%,.,.,.,.
COc1cccc(OC)c1C(=O)NC(=S)NNC(=O)[C@H]1C[C@@H]1c1ccccc1,36%,-4%,2%,.,-5%,?
Cc1cccc(-n2c(C)cc(/C=C3\C(=N)N4N=C(CC(C)C)SC4=NC3=O)c2C)c1,8%,1%,0%,0%,-33%,?
C[C@H](N)C(=O)N[C@@H](CO)C(=O)N[C@H](C(=O)N[C@H](C(=O)N[C@H](C(=O)N[C@@H](CC(N)=O)C(=O)N[C@@H](Cc1ccc(O)cc1)C(=O)N[C@H](C(=O)O)[C@@H](C)O)[C@@H](C)O)[C@@H](C)O)[C@@H](C)O,13%,-13%,.,.,.,.
CCOCCCn1c(SCC(=O)Nc2ccc(C)cc2)nc2ccccc2c1=O,.,-9%,0%,.,.,.
COc1cc(OC)cc(C(=O)Oc2c(Sc3ccccc3)c(C)nn2C(C)(C)C)c1,.,-13%,1%,.,.,.
Cc1ccccc1-n1c(Cn2c(=O)sc3ccccc32)nnc1SCC(=O)Nc1nccs1,13%,0%,0%,5%,-1%[46.1 µM],-9%
Cc1cc(N/N=C/c2ccc3c(c2)OCO3)nc2ccccc12,20µM*,-14%,-3%,.,-39%,?
COc1ccc(-c2nc3cnc(OC)nc3n(C3CC3)c2=O)cc1,9%,-8%,.,13µM*,.,.
O=c1cc(-c2ccccc2F)[nH]c2cc3c(cc12)OCO3,.,-11%,.,.,.,.
CNc1oc(C)nc1S(=O)(=O)c1ccc(C)cc1,45µM*,?,0%,-14%[38.3 µM],-5%[46.1 µM],?
CC(=C\C(=O)O)/C(=C/c1ccc(C)o1)C(=O)O,4.5µM*,-1%,8%,-5%,1%,-26%
CCOc1ccc(NC(=O)c2sc3nc(N4CCOCC4)c4c(c3c2N)CC(C)(C)OC4)cc1,-15%,1%,.,.,.,.
CCc1ccc(OCC(=O)N/N=C(\C)c2ccc3c(c2)OCCO3)cc1,56µM*,-7%,-1%,10%,-20%,3%
O=c1ncccn1[C@@H]1O[C@H](CO)[C@@H](O)[C@H]1O,7%,-2%,.,.,.,.
COc1cc(C(=S)N2CCOCC2)cc(OC)c1OS(=O)(=O)c1ccc(NC(C)=O)cc1,3%,?,0%,-3%[38.3 µM],1%[46.1 µM],-5%
Oc1c(CN2CCOCC2)cc(COCc2ccccc2)c2cccnc12,22%,34%,4µM*,1%,-16%[46.1 µM],25µM*
Cc1nnc2c(N3CCN(C(=O)c4ccco4)CC3)nc3ccccc3n12,6%,-10%,.,.,.,.
Brc1ccc(CSc2nnc(-c3ccco3)o2)cc1,56µM*,-7%,-2%,-10%,-7%,-4%
COC(=O)N[C@@H](/C=C/c1ccccc1)[C@@H](C)[N+](=O)[O-],-8%,.,-1%,0%,.,-14%
Clc1nssc1=Nc1ccc(Br)cc1,10µM*,8.9µM*,11%,-3%,-23%,11µM*
COc1ccc2nc3oc(C(=O)N4CCN(c5cc(C)ccc5C)CC4)cc3cc2c1,.,4%,-1%,.,.,.
SMILES,Sfp PPTase inh,KAT2A inh,Epigenetic reg,IMPase Li inh,NPSR antag,KDM4E inh
Cc1ccc(N2C(=O)CC(Sc3ncn[nH]3)C2=O)cc1C (stereo unspecified),50µM*,-17%,4%,-16%[38.3 µM],-9%[46.1 µM],1.3µM*
CCN(CC)C(=O)CN1CCN(Cc2ccc3c(c2)OCO3)CC1,79µM*,-19%,.,.,.,.
COc1ccc(N2CSC3=C(C#N)C(c4cc(OC)ccc4OC)CC(=O)N3C2)c(OC)c1 (stereo unspecified),3.2µM*,?,1%,10%[38.3 µM],6%[46.1 µM],-22%
Cc1cc(C)nc(N/N=C/c2ccccc2OCC(=O)O)n1,6.3µM*,-13%,.,.,.,.
CCN(CC)C(=O)CSc1n[nH]c(=S)n1N,50µM*,?,0%,.,-3%[7.67 µM],?
O=C(C(=O)N1CCOCC1)c1c[nH]c2ccccc12,15%,39%,3%,1%,6%,?
Cc1ccc2[nH]c(=O)c(CN(Cc3cccs3)C(=S)NCc3ccco3)cc2c1,50µM*,?,?,9%,-22%,5%
CCOC(=O)C1=C(O)/C(=C/c2cc(OC)c(OC)c(OC)c2)N=C1C,89µM*,-6%,3%,27%[38.3 µM],?,-11%
COc1ccc2c(c1)O/C(=C\c1sccc1C)C2=O,45µM*,-5%,3%,9%,13%,?
c1cncc(-c2nn3c(Cn4nnc5ccccc54)nnc3s2)c1,32µM*,-2%,-1%,7%[38.3 µM],4%[46.1 µM],?
CNc1nc(-c2ccccc2)[n+](-c2ccc(C)cc2)s1,3.2µM*,7.9µM*,-1%,.,?,-3%
CCOC(=O)N1CCC(NC(=O)c2ccc3c(Cl)c4c(nc3c2)CCCC4)CC1,25µM*,-7%,1%,-11%,-2%,-4%
O=C1C(SCCO)=C(SCCO)C(=O)c2ccccc21,0.28µM*!,-12%,?,64%,13µM*,?
COc1ccccc1CNc1cc(-c2ccccc2OC)ncn1,-12%,-11%,.,26%,.,.
CN1Cc2c(N3CCOCC3)nc3sc(C(=O)c4ccccc4)c(N)c3c2CC1(C)C,-10%,-6%,4%,.,13µM*,?
CC(C)(C)[C@H](NC(=O)c1ccc(N)c(Cl)c1)C(=O)N1CCC[C@H]1C(=O)N[C@H](C#N)Cc1nn[nH]n1,.,-5%,.,.,.,.
CC(=O)Oc1ccc(N2C(=O)C3C4C=CC(CO)(O4)C3C2=O)cc1 (stereo unspecified),16µM*,?,2%,-4%[38.3 µM],-12%[46.1 µM],-5%
CCCc1nc2sc3c(SCC(=O)NCc4ccco4)ncnc3c2c2c1CCC2,50µM*,?,1%,-12%[38.3 µM],-2%[46.1 µM],?
CN1CCc2c(sc3c2C(=O)NC(c2ccccc2)N3)C1 (stereo unspecified),56µM*,-9%,10%,-2%,-10%,?

# Screening data (PubChem)
